Measurements as given in PubChem BioAssay (Tox21).
Results filed as inconclusive are left out. Activity calls are given as the source filed them. Unless noted, calls follow the shape of the dose curve; as a rule, active = well fitted curve in the direction sought with a large enough effect in the repeat runs; inconclusive = weak or mixed curves; inactive = no such curve, though single readings can be large; an effect the other way counts as inactive or inconclusive.

Legend:
[1] = qHTS assay to identify small molecule antagonists of the sonic hedgehog signaling (Shh) pathway (AID 1259369; calls by dose curve; also: nearly all actives have a fitted effect of over 45% in size; also: potency is read from the fitted curve at half-maximal effect)
Procedure, shortened: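 NIH/3T3-derived 3T3Gli1-Luc cells with stably integrated Gli1-Luc reporter were preincubated 4hr at 37 C, then given compounds in DMSO plus Shh conditioned medium and incubated 24hr. Firefly luciferase luminescence read after 30min reagent at room temperature.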

[2] = qHTS assay to identify small molecule agonists of the androgen receptor (AR) signaling pathway in the presence of an antagonist - cell viability counter screen (AID 1259379); also: series mostly up to about 92 µM; nearly all actives have a fitted effect of over 25% in size
Procedure, shortened: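 MDA-kb2 human breast carcinoma cells (stable MMTV-luciferase, AR/GR responsive) were seeded 3,000 cells/well, pre-incubated 5 hr at 37C without CO2, then given 3.0uM nilutamide and compounds at 15 concentrations for 16 hr. Viability was read by CellTiter-Fluor fluorescence.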

[3] = qHTS assay to identify small molecule agonists of the estrogen receptor beta (ER-beta) signaling pathway - cell viability counter screen (AID 1259380); also: nearly all actives have a fitted effect of over 30% in size
Procedure, shortened: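 ER-beta-UAS-bla HEK293T cells in medium with 2% charcoal-stripped FBS were preincubated 6 hr at 37C, dosed with compound in DMSO for 16 hr, then after the bla read, CellTiter-Glo was added for 30 min at room temperature; luminescence recorded.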

[4] = qHTS assay to identify small molecule antagonists of the estrogen receptor beta (ER-beta) signaling pathway - cell viability counter screen (AID 1259382);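 also: HEK293T cells carrying ER-beta-UAS-bla reporter stimulated with estradiol; series mostly up to about 92 µM; nearly all actives have a fitted effect of over 55% in size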
Procedure, shortened: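 ER-beta-UAS-bla HEK293T cells (2,000/well, 2% charcoal-stripped FBS) were pre-incubated 6 hr at 37C, then given compound plus 1nM final 17-beta-estradiol for 16 hr. Viability was read in the same wells by CellTiter-Glo luminescence after 30 min at room temperature.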

[5] = biological target: Estrogen receptor (Homo sapiens) (UniProt P03372); experiment: qHTS assay to identify small molecule agonists of the estrogen receptor alpha (ER-alpha) signaling pathway in the presence of an antagonist (AID 1259383; calls by dose curve; also: top concentration of the series differs between compounds; nearly all actives have a fitted effect of over 15% in size)
Procedure, shortened: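 VM7Luc4E2 cells (endogenous full-length ER-alpha, 4×ERE-luciferase) were precultured 5 days in phenol red-free medium with 10% charcoal-stripped FBS, given 10.0nM ICI-182,780 (final), then treated with compounds at 15 concentrations for 22hr at 37C; luminescence read with ONE-Glo.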

[6] = qHTS assay to identify small molecule agonists or antagonists of the thyroid stimulating hormone receptor (TSHR) signaling pathway - wild type cell line counter screen (AID 1259384; calls by dose curve)
Procedure, shortened: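 Wild-type HEK293 cells were plated 18 h at 37 C/5% CO2, pin-dosed with compound plus Ro20-1724 medium, held 30 min at room temperature, then given cAMP-d2 and anti-cAMP-cryptate; fluorescence was read after 1 h. Fifteen concentrations, triplicate.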

[7] = biological target: Thyrotropin receptor (Homo sapiens) (UniProt P16473); experiment: qHTS assay to identify small molecule antagonists of the thyroid stimulating hormone receptor (TSHR) signaling pathway (AID 1259385; calls by dose curve; also: nearly all actives have a fitted effect of over 20% in size)
Procedure, shortened: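 TSHR-HEK293 cells were plated and held 18 h at 37C/5% CO2, then given compound plus Ro20-1724 and stimulated with TSH at 1.5 ng/mL final. After 30 min at room temperature, cAMP was detected with cAMP-d2/anti-cAMP-cryptate (1 h) by fluorescence.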

[8] = qHTS assay to identify small molecule agonists of the estrogen receptor alpha (ER-alpha) signaling pathway in the presence of an antagonist - cell viability counter screen (AID 1259386);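 also: series mostly up to about 92 µM; cells exposed to compounds for 22 h at 37 °C before the viability read; nearly all actives have a fitted effect of over 30% in size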
Procedure, shortened: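 VM7Luc4E2 cells (endogenous full-length ER-alpha, 4×ERE-luciferase) were held 5 days in phenol red-free medium with 10% charcoal-stripped FBS, plated, then given 10.0nM ICI-182,780 and compounds at 15 concentrations for 22hr at 37C; viability read by CellTiter-Fluor fluorescence.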

[9] = biological target: Progesterone receptor (Homo sapiens) (UniProt P06401); experiment: qHTS assay to identify small molecule agonists of the progesterone receptor (PR) signaling pathway (AID 1346784; calls by dose curve; also: nearly all actives have a fitted effect of over 30% in size)
Procedure, shortened: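 The screen uses PR-UAS-bla HEK 293T cells in charcoal-stripped serum (2%). Compounds are applied for 16 hr at 37C after a 6 hr pre-incubation, and reporter activity is detected with a FRET beta-lactamase substrate after 2 hr at room temperature.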

[10] = biological target: Progesterone receptor (Homo sapiens) (UniProt P06401); experiment: qHTS assay to identify small molecule antagonists of the progesterone receptor (PR) signaling pathway (AID 1346795; active = well fitted inhibition curve with a large enough effect in the signal ratio in the repeat runs, not every such curve was filed as active; the % refers to the signal ratio)
Procedure, shortened: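 After 6 hr plating at 37C in 2% stripped-serum medium, PR-UAS-bla HEK293T cells got compounds, then 1 nM R5020. Sixteen hours later, LiveBLAzer substrate was applied for 2 hr at room temperature and fluorescence was recorded.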

[11] = qHTS assay to identify small molecule antagonists of the progesterone receptor (PR) signaling pathway - cell viability counter screen (AID 1346798); also: series mostly up to about 92 µM; nearly all actives have a fitted effect of over 50% in size
Procedure, shortened: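 Viability was determined by ATP-based luminescence (CellTiter-Glo) in PR-UAS-bla HEK293T cells cultured in 2% charcoal-stripped serum and incubated 16 hr with compounds under R5020 stimulation.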

[12] = qHTS assay to identify small molecule antagonists of the TGF-beta/Smad signaling pathway - cell viability counter screen (AID 1346824); also: nearly all actives have a fitted effect of over 50% in size
Procedure, shortened: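 SBE-bla HEK 293T cells were plated overnight at 37 C, then given compounds in DMSO plus TGF-beta1 (added as 0.25 ng/mL solution) for 5 hr. After the bla read, CellTiter-Glo was added to the same wells and luminescence read after 30 min at room temperature.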

[13] = qHTS assay to identify small molecule agonists of the TGF-beta/Smad signaling pathway - cell viability counter screen (AID 1346829); also: top concentration of the series differs between compounds; nearly all actives have a fitted effect of over 45% in size
Procedure, shortened: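 In parallel with the Smad reporter read, viability of HEK 293T cells stably carrying SBE-bla is quantified by ATP luminescence following 5 hr compound treatment.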

[14] = qHTS assay to identify small molecule agonists of the TGF-beta/Smad signaling pathway (AID 1346859; active = well fitted activation curve with a large enough effect in the signal ratio in the repeat runs, not every such curve was filed as active; the % refers to the signal ratio; also: series mostly up to about 77 µM)
Procedure, shortened: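 Dual-wavelength fluorescence (460/530 nm emission) quantified beta-lactamase expression under the Smad binding element in HEK 293T cells following 5 hr compound treatment at 37 C.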

[15] = qHTS assay to identify small molecule agonists of the progesterone receptor (PR) signaling pathway - cell viability counter screen (AID 1346799; calls by dose curve; also: nearly all actives have a fitted effect of over 45% in size)
Procedure, shortened: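 Viability was scored by ATP luminescence (CellTiter-Glo, 30 min, room temperature) in the same wells used for the reporter readout, after 16 hr compound exposure of PR-UAS-bla HEK293T cells.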

[16] = biological target: Thyrotropin-releasing hormone receptor (Homo sapiens) (UniProt P34981); experiment: qHTS assay to identify small molecule antagonists of the thyrotropin-releasing hormone receptor (TRHR) signaling pathway (AID 1346877; active = well fitted inhibition curve with a large enough effect in the repeat runs, not every such curve was filed as active; also: series mostly up to about 51 µM)
Procedure, shortened: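 TRHR-expressing HEK293 cells were seeded, cultured 18 h at 37 °C, then loaded with calcium dye for 2 h. Compounds were pre-incubated 5 min at room temperature before 1 nM TRH (final) was added, and kinetic fluorescence was recorded for 3 min.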

[17] = biological target: Thyrotropin-releasing hormone receptor (Homo sapiens) (UniProt P34981); experiment: qHTS assay to identify small molecule agonists of the thyrotropin-releasing hormone receptor (TRHR) signaling pathway (AID 1346891; calls by dose curve; also: series mostly up to about 58 µM)
Procedure, shortened: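 Kinetic fluorescence (3 min, 1 s intervals) reported intracellular calcium after compound transfer onto TRHR-Hek293 cells pre-loaded with dye for 2 h at 37 °C.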

[18] = biological target: Androgen receptor (Homo sapiens) (UniProt P10275); experiment: qHTS assay to identify small molecule agonists of the androgen receptor (AR) signaling pathway in the presence of an antagonist (AID 1259381; calls by dose curve; also: nearly all actives have a fitted effect of over 15% in size)
Procedure, shortened: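 MDA-kb2 human breast carcinoma cells carrying an MMTV-luciferase reporter (AR- and GR-responsive) were treated with compounds at 15 concentrations plus 3.0uM final nilutamide for 16hr at 37C without CO2; luminescence was read after ONE-Glo addition.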
% is scaled to controls: 0 for no effect and ±100 for the full control effect.

Chain of Thyrotropin-releasing hormone receptor (Homo sapiens) (P34981 whole entry, looked up): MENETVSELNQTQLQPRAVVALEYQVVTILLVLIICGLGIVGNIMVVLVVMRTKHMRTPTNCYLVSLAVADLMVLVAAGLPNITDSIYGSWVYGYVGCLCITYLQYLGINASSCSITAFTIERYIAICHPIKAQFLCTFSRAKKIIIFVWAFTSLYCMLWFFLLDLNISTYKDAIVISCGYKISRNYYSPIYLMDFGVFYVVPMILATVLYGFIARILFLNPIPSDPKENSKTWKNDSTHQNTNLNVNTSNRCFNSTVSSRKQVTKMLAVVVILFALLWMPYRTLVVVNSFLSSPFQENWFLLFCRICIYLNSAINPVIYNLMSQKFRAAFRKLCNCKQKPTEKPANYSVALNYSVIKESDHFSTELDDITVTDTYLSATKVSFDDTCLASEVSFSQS
Chain of Androgen receptor (Homo sapiens) (P10275 whole entry, looked up): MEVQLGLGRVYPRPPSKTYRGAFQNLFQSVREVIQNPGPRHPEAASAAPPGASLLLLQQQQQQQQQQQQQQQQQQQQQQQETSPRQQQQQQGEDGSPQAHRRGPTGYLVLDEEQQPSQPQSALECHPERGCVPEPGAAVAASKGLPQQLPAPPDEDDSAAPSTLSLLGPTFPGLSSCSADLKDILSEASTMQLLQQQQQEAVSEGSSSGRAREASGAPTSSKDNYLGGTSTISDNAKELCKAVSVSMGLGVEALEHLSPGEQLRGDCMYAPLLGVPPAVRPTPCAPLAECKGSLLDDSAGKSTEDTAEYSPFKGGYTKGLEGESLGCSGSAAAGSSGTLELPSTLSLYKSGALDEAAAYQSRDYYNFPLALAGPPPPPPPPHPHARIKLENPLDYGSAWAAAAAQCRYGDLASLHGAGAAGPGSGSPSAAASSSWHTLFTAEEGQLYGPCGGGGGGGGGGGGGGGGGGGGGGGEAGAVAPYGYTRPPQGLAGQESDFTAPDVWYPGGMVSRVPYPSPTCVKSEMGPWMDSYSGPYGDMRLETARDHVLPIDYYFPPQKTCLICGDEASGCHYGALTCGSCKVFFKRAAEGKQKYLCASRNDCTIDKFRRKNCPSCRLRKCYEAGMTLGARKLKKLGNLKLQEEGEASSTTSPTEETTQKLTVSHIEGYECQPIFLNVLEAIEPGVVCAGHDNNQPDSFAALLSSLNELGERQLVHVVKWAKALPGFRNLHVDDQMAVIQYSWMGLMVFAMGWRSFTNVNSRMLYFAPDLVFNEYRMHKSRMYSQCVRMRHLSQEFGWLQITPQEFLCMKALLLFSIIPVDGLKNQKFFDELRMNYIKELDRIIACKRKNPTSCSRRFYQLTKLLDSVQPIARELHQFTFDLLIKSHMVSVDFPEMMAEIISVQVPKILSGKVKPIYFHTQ
Chain of Thyrotropin receptor (Homo sapiens) (P16473 whole entry, looked up): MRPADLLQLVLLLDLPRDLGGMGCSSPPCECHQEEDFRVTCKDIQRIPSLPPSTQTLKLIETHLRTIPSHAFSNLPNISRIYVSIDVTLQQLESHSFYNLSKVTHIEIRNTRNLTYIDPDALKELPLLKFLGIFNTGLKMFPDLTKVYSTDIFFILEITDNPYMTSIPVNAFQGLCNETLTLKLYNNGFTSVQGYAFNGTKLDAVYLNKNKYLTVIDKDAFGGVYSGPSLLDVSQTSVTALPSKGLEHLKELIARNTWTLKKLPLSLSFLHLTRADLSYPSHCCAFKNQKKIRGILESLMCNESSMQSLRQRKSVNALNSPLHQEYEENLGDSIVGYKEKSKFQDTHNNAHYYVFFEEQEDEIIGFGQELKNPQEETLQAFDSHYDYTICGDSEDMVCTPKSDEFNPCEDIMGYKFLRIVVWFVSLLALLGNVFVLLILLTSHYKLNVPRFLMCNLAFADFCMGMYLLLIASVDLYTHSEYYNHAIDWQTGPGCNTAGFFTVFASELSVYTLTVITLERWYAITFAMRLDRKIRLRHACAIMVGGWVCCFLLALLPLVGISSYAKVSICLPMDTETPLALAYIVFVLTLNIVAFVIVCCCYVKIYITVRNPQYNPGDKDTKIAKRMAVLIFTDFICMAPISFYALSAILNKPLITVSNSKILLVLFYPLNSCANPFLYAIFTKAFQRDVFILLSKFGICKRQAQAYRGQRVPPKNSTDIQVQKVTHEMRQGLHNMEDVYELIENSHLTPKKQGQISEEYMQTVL
Chain of Estrogen receptor (Homo sapiens) (P03372 whole entry, looked up): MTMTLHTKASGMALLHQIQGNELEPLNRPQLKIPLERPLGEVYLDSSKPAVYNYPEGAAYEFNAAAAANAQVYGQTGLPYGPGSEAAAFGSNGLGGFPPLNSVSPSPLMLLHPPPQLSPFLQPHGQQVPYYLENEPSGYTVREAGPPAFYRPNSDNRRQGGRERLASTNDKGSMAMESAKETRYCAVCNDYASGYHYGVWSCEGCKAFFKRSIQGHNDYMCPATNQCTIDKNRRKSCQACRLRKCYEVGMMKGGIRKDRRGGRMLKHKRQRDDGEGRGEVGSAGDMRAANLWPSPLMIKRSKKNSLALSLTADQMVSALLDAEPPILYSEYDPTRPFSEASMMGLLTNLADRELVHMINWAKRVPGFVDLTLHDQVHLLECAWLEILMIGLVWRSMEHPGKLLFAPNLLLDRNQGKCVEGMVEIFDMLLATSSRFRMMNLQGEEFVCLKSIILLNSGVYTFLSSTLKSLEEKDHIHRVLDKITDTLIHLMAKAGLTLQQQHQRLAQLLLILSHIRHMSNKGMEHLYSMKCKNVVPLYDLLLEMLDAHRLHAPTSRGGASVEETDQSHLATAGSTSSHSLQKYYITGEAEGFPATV
Chain of Progesterone receptor (Homo sapiens) (P06401 whole entry, looked up): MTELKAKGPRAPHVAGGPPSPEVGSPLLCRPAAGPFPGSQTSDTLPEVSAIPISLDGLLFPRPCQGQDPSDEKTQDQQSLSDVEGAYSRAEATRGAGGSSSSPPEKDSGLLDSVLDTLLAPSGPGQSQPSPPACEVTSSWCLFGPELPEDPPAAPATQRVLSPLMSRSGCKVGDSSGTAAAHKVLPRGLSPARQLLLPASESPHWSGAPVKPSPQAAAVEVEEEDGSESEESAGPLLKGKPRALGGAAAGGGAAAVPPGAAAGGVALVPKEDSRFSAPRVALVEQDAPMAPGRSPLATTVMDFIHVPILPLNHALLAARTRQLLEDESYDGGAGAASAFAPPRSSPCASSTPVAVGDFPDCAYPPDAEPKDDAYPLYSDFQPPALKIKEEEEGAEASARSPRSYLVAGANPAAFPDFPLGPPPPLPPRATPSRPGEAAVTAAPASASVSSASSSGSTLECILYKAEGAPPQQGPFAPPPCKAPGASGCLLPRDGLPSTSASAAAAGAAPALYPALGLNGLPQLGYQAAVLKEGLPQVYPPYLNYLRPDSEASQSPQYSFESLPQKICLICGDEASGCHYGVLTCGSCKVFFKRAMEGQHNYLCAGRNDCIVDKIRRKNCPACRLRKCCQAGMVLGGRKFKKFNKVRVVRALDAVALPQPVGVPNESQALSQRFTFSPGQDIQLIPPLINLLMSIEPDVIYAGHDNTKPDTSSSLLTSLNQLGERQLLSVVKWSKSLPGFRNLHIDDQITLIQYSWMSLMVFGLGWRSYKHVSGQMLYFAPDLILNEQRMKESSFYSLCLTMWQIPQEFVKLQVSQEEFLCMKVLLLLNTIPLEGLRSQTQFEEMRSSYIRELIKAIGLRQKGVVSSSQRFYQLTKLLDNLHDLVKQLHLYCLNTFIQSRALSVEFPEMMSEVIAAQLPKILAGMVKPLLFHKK

CCOC(=S)SSC(=S)OCC
inactive: Potency [1] | Potency [2] | Potency [3] | Potency [4] | Potency [5] | Potency [6] | Potency [7] | Potency [8] | outcome [9] | Potency [10] | Potency [11] | Potency [12] | Potency [13] | outcome [14]

CCCC[C@H]1CN(CC2CCOCC2)C(=O)OC12CCN(C1(C)CCN(C(=O)c3c(C)ncnc3C)CC1)CC2
inactive: Potency [1] | Potency [2] | Potency [3] | Potency [4] | Potency [6] | Potency [7] | Potency [8] | outcome [9] | Potency [10] | Potency [15] | Potency [12] | Potency [13] | outcome [14] | outcome [16] | Potency [17]

O=C(O)[C@@H]1[C@H]2C[C@H]3c4[nH]c5ccccc5c4CCN3C[C@@H]2CC[C@@H]1O
inactive: Potency [1] | Potency [2] | Potency [18] | Potency [5] | Potency [6] | Potency [7] | Potency [8] | outcome [9] | Potency [10] | Potency [11] | Potency [12] | Potency [13] | outcome [14] | outcome [16] | Potency [17]

Cc1ccc(C(N)=O)cc1N
inactive: Potency [1] | Potency [2] | Potency [3] | Potency [5] | Potency [6] | Potency [7] | Potency [8] | outcome [9] | Potency [10] | Potency [11] | Potency [15] | Potency [12] | Potency [13] | outcome [14]

C=CC(=O)OCCOC(=O)CCC(=O)O
inactive: Potency [2] | Potency [3] | Potency [4] | Potency [6] | Potency [7] | Potency [8] | outcome [9] | Potency [10] | Potency [11] | Potency [15] | Potency [12] | Potency [13] | outcome [14] | outcome [16] | Potency [17]
active: Potency [1] 61.1 µM

CC(=O)/C=C/C1C(C)=CCCC1(C)C (stereo not drawn)
inactive: Potency [1] | Potency [2] | Potency [3] | Potency [4] | Potency [5] | Potency [8] | Potency [10] | Potency [11] | Potency [15] | Potency [12] | Potency [13] | outcome [14] | outcome [16] | Potency [17]

CC(=O)Nc1ccc(/C=N/NC(N)=S)cc1
inactive: Potency [1] | Potency [2] | Potency [3] | Potency [4] | Potency [6] | Potency [8] | outcome [9] | Potency [10] | Potency [11] | Potency [15] | Potency [12] | Potency [13] | outcome [14]

NC1CCN(c2nc3c(cc2F)c(=O)c(C(=O)O)cn3-c2ccc(F)cc2F)C1 (stereo not drawn)
inactive: Potency [1] | Potency [2] | Potency [3] | Potency [4] | Potency [5] | Potency [7] | Potency [8] | Potency [11] | Potency [12] | Potency [13] | outcome [14] | outcome [16] | Potency [17]

Cc1cc(NC(=O)C(=O)O)cc(C)c1Oc1ccc(O)c2c1CCC2
inactive: Potency [1] | Potency [2] | Potency [18] | Potency [4] | Potency [5] | Potency [8] | outcome [9] | Potency [10] | Potency [11] | Potency [15] | Potency [12] | Potency [13] | outcome [14] | outcome [16] | Potency [17]

C[Si](C)O[Si](C)(C)O[Si](C)(C)O[Si](C)C
inactive: Potency [1] | Potency [2] | Potency [3] | Potency [4] | Potency [5] | Potency [6] | Potency [7] | Potency [8] | outcome [9] | Potency [10] | Potency [11] | Potency [15] | Potency [12] | Potency [13] | outcome [14] | outcome [16] | Potency [17]

C=CC(C)(CCC=C(C)C)OC(=O)c1ccccc1 (stereo not drawn)
inactive: Potency [1] | Potency [2] | Potency [3] | Potency [4] | Potency [6] | Potency [7] | Potency [8] | outcome [9] | Potency [10] | Potency [11] | Potency [15] | Potency [12] | Potency [13] | outcome [14] | outcome [16] | Potency [17]

N#Cc1c(F)cccc1F
inactive: Potency [1] | Potency [2] | Potency [3] | Potency [4] | Potency [6] | Potency [7] | Potency [8] | outcome [9] | Potency [11] | Potency [15] | Potency [12] | Potency [13] | outcome [14] | outcome [16] | Potency [17]

NC[C@H]1O[C@H](O[C@H]2[C@H](O)[C@@H](O[C@H]3O[C@H](CO)[C@@H](O)[C@H](N)[C@H]3O)[C@H](N)C[C@@H]2N)[C@H](O)[C@@H](O)[C@@H]1O
inactive: activity change, negative = inhibition [1] -24.7% [at 8.39 µM] | activity change, negative = cytotoxicity [2] 1.81% [at 8.39 µM] | activity change, negative = cytotoxicity [3] 5.67% [at 8.39 µM] | cAMP activity change [6] 0.52% [at 8.39 µM, stronger effect = higher value] | activity change, negative = inhibition [7] -7.09% [at 8.39 µM] | activity change, negative = cytotoxicity [8] -3.74% [at 8.39 µM] | viability change, negative = cytotoxic [12] 0.819% [at 6.97 µM] | activity change, negative = cytotoxicity [13] 4.11% [at 6.97 µM] | activation [14] -1.71% [at 6.97 µM]

Nc1nc(N)c(-c2ccccc2)s1
inactive: Potency [1] | Potency [2] | Potency [3] | Potency [4] | Potency [8] | outcome [9] | Potency [10] | Potency [15] | Potency [12] | Potency [13] | outcome [14]

COc1ccc(C(C)=O)cc1
inactive: Potency [1] | Potency [2] | Potency [18] | Potency [4] | Potency [5] | Potency [8] | outcome [9] | Potency [10] | Potency [15] | Potency [12] | Potency [13] | outcome [14] | outcome [16] | Potency [17]

FC(F)(F)C(F)(F)C(F)(F)C(F)(F)C(F)(F)C(F)(F)CCI
inactive: Potency [1] | Potency [2] | Potency [3] | Potency [4] | Potency [5] | Potency [6] | Potency [7] | Potency [8] | outcome [9] | Potency [10] | Potency [15] | Potency [12] | Potency [13] | outcome [14] | outcome [16] | Potency [17]

CC(C)NCC(O)COc1ccc(CC(N)=O)cc1 (stereo not drawn)
inactive: Potency [1] | Potency [2] | Potency [3] | Potency [4] | Potency [5] | Potency [6] | Potency [7] | outcome [9] | Potency [10] | Potency [11] | Potency [15] | Potency [12] | Potency [13] | outcome [14] | outcome [16] | Potency [17]
